Data: PubChem BioAssay (NCI)
Compounds without any hit were thinned out: in the full panel of roughly 83,000, 20% have a hit.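 96-well plates, one dose, 48 hours. Percent growth reported; active if below 10.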 Unmarked numbers belong to inactive results. Activity calls are given as the source filed them.

Tests used:
Experiment in all cases: NCI-60 one-dose screen, 48 h (100 = growth as untreated, 0 = no growth, -100 = all killed)
Conditions in all cases: 10 µM
[1] = system: NCI-H23 lung
[2] = system: NCI-H226 lung
[3] = system: NCI-H322M lung
[4] = system: HOP-62 NSCLC
[5] = system: NCI-H460 lung
[6] = system: NCI-H522 lung
[7] = system: A549/ATCC NSCLC
[8] = system: 786-0 renal
[9] = system: COLO 205 colon
[10] = system: DU-145 prostate

Structure (SMILES)	growth [1]	growth [2]	growth [3]	growth [4]	growth [5]	growth [6]	growth [7]	growth [8]	growth [9]	growth [10]
C=C1c2c(C)nn(-c3ccc(OC)cc3)c2N(C)C23C[C@@H]1C1(C)c4c(C)nn(-c5ccc(OC)cc5)c4N(C)C(C)(C[C@H]12)C3 (stereo not given in full)	33.7%	48.7%	62.4%	59.9%	6.82% (active)	47.4%	15.4%	54.3%	23.6%	56.2%
CN(C)CCNC(=O)c1cccn2c(=O)c3cc4ccccc4cc3nc12	-3.24% (active)	-16% (active)	3.8% (active)	-26.8% (active)	-31.7% (active)	-88.5% (active)	-27.1% (active)	-31.3% (active)	-15.2% (active)	-3.1% (active)
CCCCOC(=O)Oc1ccc(C(=O)Oc2ccc(OCC)cc2)cc1	99.9%	92.7%	98.6%	113%	106%	82.7%	85.6%	96.7%	118%	97.7%
COc1ccc(-c2ccc(-c3ccc(C(=N)N)cn3)o2)cc1	85.1%	78.7%	77.6%	72.1%	82.2%	76.6%	69.5%	91.3%	-41.2% (active)	88.6%
CSc1cc(SC)ncn1	120%	107%	105%	108%	119%	100%	105%	103%	104%	115%
COc1cc(-c2nc(Nc3nc4ccccc4s3)[nH]c(=O)c2C#N)cc(OC)c1O	105%	102%	124%	99.5%	105%	97.2%	106%	101%	100%	113%
CN(CCc1ccccn1)c1ccccc1	110%	113%	113%	104%	118%	109%	99.7%	98.5%	104%	121%
COc1ccc(S(=O)(=O)NCCCNc2nccc(-c3c(-c4ccc(F)cc4)nc4sccn34)n2)cc1	74.8%	68.9%	52.7%	79.7%	36.3%	59.3%	32%	72.4%	26.9%	58.8%
CCOC(=O)N1C/C(=C/c2ccc(OC)cc2)C(=O)/C(=C/c2ccc(OC)cc2)C1	46.3%	23.8%	71.1%	29.5%	42%	39%	21.4%	-2.34% (active)	24.5%	17.7%
Clc1ccc(-c2cn(-c3ccccc3)c(-c3ccccc3)n2)c(Cl)c1	67.6%	40.7%	-17% (active)	31.6%	-100% (active)	42.6%	-8.47% (active)	-50.3% (active)	-64.3% (active)	-89.7% (active)
O=C(Nc1nc2ccccc2s1)Nc1ccc([N+](=O)[O-])cc1Cl	36.9%	103%	33.3%	110%	32.6%	-22.6% (active)	-53.1% (active)	-23.5% (active)	111%	87%
O=C(Cc1csc2nc(-c3ccc(Cl)cc3)cn12)N/N=C/c1ccccc1O	59.5%	56.2%	51.4%	40.3%	18.5%	49.2%	36.9%	32.9%	16.5%	-8.65% (active)
COc1cccc(C2C3=C(COC3=O)N(CCO)c3cc(OC)ccc32)c1 (stereo not given)	26.3%	0.496% (active)	44%	30.3%	0.788% (active)	-34.8% (active)	18%	27.9%	-16.4% (active)	-4.6% (active)
CC(C)(C)NC/C(=C\c1ccccc1)C(=O)c1ccccc1	12.4%	49.1%	63.3%	26.5%	8.72% (active)	-92.5% (active)	30.1%	-41.6% (active)	-74.1% (active)	21.8%
S=c1[nH]ccn1-c1c(Cl)cccc1Cl	100%	98.6%	102%	93.5%	101%	11%	28.9%	98.8%	115%	125%
COc1ccc(/C=C2/CN(C(=O)c3ccc(C)cc3)C/C(=C\c3ccc(OC)cc3)C2=O)cc1	87.6%	82.1%	90.2%	89.7%	105%	69.1%	87.9%	99.9%	97.6%	93.5%
O=C(O)CCCCSc1ncnc2nc[nH]c12	103%	98.6%	90.2%	96.7%	109%	84.1%	101%	97.2%	103%	101%
O=C(/C(=C/c1ccccc1)CN1CCCCC1)c1ccccc1	-51.5% (active)	-31% (active)	47.1%	-26.5% (active)	-23.9% (active)	-84% (active)	-14.2% (active)	-91.5% (active)	-79.1% (active)	8.22% (active)
COc1cc(/C=C2\CCCC3=C2N=C2SC=NN2C3c2cc(OC)c(OC)c(OC)c2)cc(OC)c1OC (stereo not given)	28.9%	13.6%	28.4%	11.8%	1.24% (active)	46.5%	13.1%	32%	25.7%	8.36% (active)
c1ccc(CO[C@H]2CO[C@H]3[C@@H]2OC[C@H]3OCc2ccccc2)cc1	107%	101%	101%	97.7%	110%	100%	111%	104%	100%	119%
COc1cc(NC(=O)CCSc2nc3ccc(Cl)cc3c(=O)n2Cc2ccccc2)cc(OC)c1OC	93.5%	31.1%	83.1%	57.2%	81.8%	-9.19% (active)	59.3%	93.2%	107%	108%
Cc1cc2c(C)c3cc(C)c(N)cc3nc2cc1N	17.1%	10.1%	-12.5% (active)	3.24% (active)	-20.5% (active)	-49.4% (active)	4.93% (active)	28%	1.41% (active)	10.6%
c1ccc(CP(Cc2ccccc2)c2ccccc2)cc1	97.9%	105%	87.3%	99.4%	112%	83.1%	97%	93.5%	106%	113%
FC(F)(F)c1ccc(-c2cnc(Cl)nc2N2CCC3(CC2)OCCO3)cc1	94.9%	94.4%	91.7%	97.2%	100%	63.2%	90.2%	95.5%	93.2%	95.5%
O=[N+]([O-])c1ccc(N/N=C/c2cccc3ccccc23)nc1	102%	121%	105%	110%	117%	84.8%	92.4%	99.2%	102%	124%
CCN1Cc2c(/C=C/c3ccccc3)nc3ccc(OC)cc3c2N(c2cccc(Cl)c2)C1	59.1%	92%	90.7%	107%	71.7%	63.7%	33.6%	72.3%	81.8%	112%
COc1ccc(-c2nsc3c2NC(=O)CC3c2ccc(F)cc2)cc1 (stereo not given)	59.5%	75.2%	39.6%	44.3%	17.2%	3.06% (active)	27.2%	57.5%	9.44% (active)	58.7%
N#CCCN1C/C(=C/c2ccc(Br)cc2)C(=O)/C(=C/c2ccc(Br)cc2)C1	-30.8% (active)	-77.6% (active)	-23.2% (active)	-59.4% (active)	-55.2% (active)	-68.4% (active)	-37.6% (active)	-67.9% (active)	-93.9% (active)	-48.4% (active)
